Measurements from the supplement of paper PMC10105736.
A number with no mark means an inactive call.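 How the source made its calls: active = MAPPIT score above the 99th percentile of random reference set scores in the same batch; inactive = at or below it.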

Experiments:
Assay in all cases: MAPPIT interaction score (arbitrary units); higher = stronger binary interaction signal, active = hit call of the paper
[1] = target: CG14535; settings: MAPPIT configuration: N-N; pair source set: screen_2
[2] = target: CG14563; settings: pair source set: RRS
[3] = target: CG17162; settings: MAPPIT configuration: N-C; pair source set: screen_3
[4] = target: Dlc90F; settings: MAPPIT configuration: N-N; pair source set: Lit-BS-16
[5] = target: CG14764; settings: MAPPIT configuration: N-N; pair source set: Curagen_low_conf
[6] = target: CG6933; settings: MAPPIT configuration: N-N; pair source set: Lit-BS-16
[7] = target: CG14818; settings: MAPPIT configuration: N-N; pair source set: screen_2
[8] = target: Tm1; settings: MAPPIT configuration: N-N; pair source set: screen_1
[9] = target: dgrn; settings: MAPPIT configuration: N-N; pair source set: screen_1
[10] = target: CG15126; settings: MAPPIT configuration: N-N; pair source set: Curagen_high_conf
[11] = target: Slob; settings: MAPPIT configuration: N-N; pair source set: Curagen_high_conf
[12] = target: CG15211; settings: MAPPIT configuration: N-N; pair source set: screen_2
[13] = target: ReepB; settings: MAPPIT configuration: N-C; pair source set: screen_3
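Further: HEK293T cells with Epo stimulation, STAT-responsive firefly luciferase reporter, fold induction versus unstimulated cells divided by the larger fold induction of two negative controls lacking either bait or prey.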

B1: Deaf1 (protein)
chain: MEQVDSSTELHLNRKDLAALAEDVVKEEVILESSSHHHHHHHHQLDTKVRMVTSSSNDNSGSGGASGGTSGAGGGNGGGGVVSVPVSLPIGSMITGTTFNVITPDQLPPHFKPMLCVDNNGYLSGSTVSMGNDLKTIVIQQQQTQPGGGGGGANNAGTNTTATNTIGLNHDGSGSNNSHDSLATLEHAAGGASGVGGGGGGTGGGSSGWSENPSTQHNEVFQIRCKTTCAELYRSKLGSGGRGRCVKYKDKWHTPSEFEHVCGRGSSKDWKRSIKYGGKSLQSLIDEGTLTPHATNCSCTVCCDDEAGESASGPVRLFTPYKRRKRNQTDLDMESGPKRKRNTHHSNNNNSNTNNNNTSGSGANNCVDVTAAVAAATASVVDENNMFLSEENITSKDEPWAALNDSLDTSTELVDQSQMGNTYERETFVVNINDGSSIAVLDTSQSMKNIEHVYCTMVKATNDFKRMLNDMKQSFERRIEVLQKERDAAVSAMRVQVHADIDDPNISGSLHGNEIISAKKCANCNREALAECSLCRKTPYCSEFCQRKDWNAHQVECTRNPQTTTQQVMLLIDDQS
MAPPIT interaction score [1]: 0.95

B2: Mettl2 (protein)
chain: MLTTSSSTMLGKYGWQILRRLASKSWEHTRQRKKPSGAGSRVLTDAREVFEFNAWDHVQWDEEQELAAKAAVAKNSTSKMEAEQKERFQTDAPKFWDSFYGIHDNRFFKDRHWLFTEFPELAPLAADSAVLQPRSIFELGCGVGNTILPLLQYSSEPQLKVFGCDFSARAIEILRSQRQFDEKRCEVFVMDATLDHWQVPFEENSQDIIVMIFVLSAIEPKKMQRVLDNCYRYLRPGGLLLFRDYGRYDLAQLRFKSGKCMEDNFYVRGDGTMVYFFTEEELRGMMTQAGLQEEQLIVDRRLQVNRCRGLKMYRVWIQTKFRKPL
MAPPIT interaction score ([2]; MAPPIT configuration: N-C): 0.238 | MAPPIT interaction score ([2]; MAPPIT configuration: N-N): -0.0268 | MAPPIT interaction score [3]: 1.73 | MAPPIT interaction score [4]: 0.581

B3: cad (protein)
chain: MVSHYYNTLPYTQKHSAANLAYASAAGQPWNWTPNYHHTPPNHQFLGDVDSSHAAHHAAAAHQMYYNSHHMFHSAAAASAGEWHSPASSTADNFVQNVPTSAHQLMQQHHHHHAHASSSSASSGSSSSGGAPGAPQLNETNSSIGVGGAGGGGGVGGATDGGPGSAPPNHQQHIAEGLPSPPITVSGSEISSPGAPTSASSPHHHLAHHLSAVANNNNNNNNNNNSPSTHNNNNNNNSVSNNNRTSPSKPPYFDWMKKPAYPAQPQPGKTRTKDKYRVVYTDFQRLELEKEYCTSRYITIRRKSELAQTLSLSERQVKIWFQNRRAKERKQNKKGSDPNVMGVGVQHADYSQLLDAKAKLEPGLHLSHSLAHSMNPMAAMNIPAMRLHPHLAAHSHSLAAVAAHSHQLQQQHSAQMSAAAAVGTLSM
MAPPIT interaction score [5]: -0.0445 | MAPPIT interaction score [6]: -0.219

B4: CG10681 (protein)
chain: MSHLGLADVHQSEDATPDLESFTGFGNSAAEAFIQSLAGMVNQGDVETMIRAQKQMLQRFEKTNEMLLNCNALSQSRLKSASEDFKRHVKCLSEMKKDLDYIFRKIRIIKQKLQSQFPAIYAEVQPQRSSLAEEAEDDTEAQAKKTAETPAPAAAKPVLSTKKSAATIEYVQMEEAVDNGTVEIENELIKRVCSVETANPNDSSDCTSEDTG
MAPPIT interaction score [7]: 5 (active) | MAPPIT interaction score [8]: 2.36 | MAPPIT interaction score [9]: 0.165

B5: Fem-1 (protein)
chain: MHAELYRTRKRWYESAWPGAGFWRGANDTLPVTNYITYPANFDQPDGQSLTPLTMAAMMGNVKFVKTLLSHYDVDLDRECNVIYDGMVVYGATALWVAAGMGHLQIVKMLVQAGAAINHNTKAQSSPLRAACYEGRLDIVEFLIDNGADVNATNLFNNNTLMIAAYKGHHLVVKTLLQNGSRANDQALCGATALHYAAESGHLDVVVALLDHGATLKKNELGITPALQAAERLHEDVLEAFIERPELMSLEEQITALELLGATYANDKIKYDVNKAYGYLLRAMQLRYSNPRGVIRKRVQPTVPAYDNWLETENLPELYAIKLNHHSIHMESLAIRERILGRNNPELPQAIIYRGAVMADQGRFYQCQVLWNYAIDLRMRNNVSVDRDLLRFAQLFAQILRVENHNLTLDHVLPVLAKCQQEIENNKFKIKEAKPNACPSLWQDQNNQNCITALYLIKIVTHLARRKKDQNIDEEHIQQLFLVVRKFIQNDTRLQDGQTLLHIAVNGVMPVDEFYTNEMCRFPCYATALVLVHCGASVVAVDSDRNTPLHILVTKVNTTQDRQAEMARILELFVEAGAHLDAVNAAGQTAATACKLPILANRLHAHQNAHTSLKCLAARSIATNRLNFKGLIPTQLEAFIQMHSVRKVLP
MAPPIT interaction score [10]: 2.87 (active) | MAPPIT interaction score [11]: 0.0788

B6: GluProRS (protein)
chain: MSIKLKANLNNPPISGLATAHLINGTVPVEIVWSKEETSLQFPDNRLLVCHSNNDVLRALARAAPDYKLYGETAIERTQIDHWLSFSLTCEDDISWALSFLDKSIAPVTYLVANKLTIADFALFNEMHSRYEFLAAKGIPQHVQRWYDLITAQPLIQKVLQSLPEDAKVKRSPQSSKEQTPAKTGERKQEGKFVDLPGAEMGKVVVRFPPEASGYLHIGHAKAALLNQYYALAFQGTLIMRFDDTNPAKETVEFENVILGDLEQLQIKPDVFTHTSNYFDLMLDYCVRLIKESKAYVDDTPPEQMKLEREQRVESANRSNSVEKNLSLWEEMVKGSEKGQKYCVRAKIDMSSPNGCMRDPTIYRCKNEPHPRTGTKYKVYPTYDFACPIVDAIENVTHTLRTTEYHDRDDQFYWFIDALKLRKPYIWSYSRLNMTNTVLSKRKLTWFVDSGLVDGWDDPRFPTVRGIIRRGMTVEGLKEFIIAQGSSKSVVFMNWDKIWAFNKKVIDPIAPRYTALEKEKRVIVNVAGAKVERIQVSVHPKDESLGKKTVLLGPRIYIDYVDAEALKEGENATFINWGNILIRKVNKDASGNITSVDAALNLENKDFKKTLKLTWLAVEDDPSAYPPTFCVYFDNIISKAVLGKDEDFKQFIGHKTRDEVPMLGDPELKKCKKGDIIQLQRRGFFKVDVAYAPPSGYTNVPSPIVLFSIPDGHTKDVPTSGLKVNAPDAKATKKASSPVSSSGQASELDSQISQQGDLVRDLKSKKAAKDQIDVAVKKLLALKADYKSATGKDWKPGQTSASSAPVPAASSSSANDAVSVNASIVKQGDLVRDLKGKKASKPEIDAAVKTLLELKAQYKTLTGQDWKPGTVPTTAAPSASAAPSVGVNDSVAQILSQITAQGDKVRELKSAKADKATVDAAVKTLLSLKADYKAATGSDWKPGTTAPAPAAAPVKVKQEKNPDPASVLTVNTLLNKIAQQGDKIRQLKSAKSEKSLVEAEVKLLLALKTDYKSLTGQEWKPGTVAPAPTTVNVIDLTGGDSGSDVGSVLSKIQAQGDKIRKLKSEKAAKNVIDPEVKTLLALKGEYKTLSGKDWTPDAKSEPAVVKKEASPVSMASPAKDELTQEINAQGEKVRAAKGNKAAKEVIDAEVAKLLALKAKYKEVTGTDFPVAGRGGGGGGGSAKKAPKEAQPKPAKPVKKEPAADASGAVKKQTRLGLEATKEDNLPDWYSQVITKGEMIEYYDVSGCYILRQWSFAIWKAIKTWFDAEITRMGVKECYFPIFVSKAVLEKEKTHIADFAPEVAWVTKSGDSDLAEPIAVRPTSETVMYPAYAKWVQSYRDLPIRLNQWNNVVRWEFKQPTPFLRTREFLWQEGHTAFADKEEAAKEVLDILDLYALVYTHLLAIPVVKGRKTEKEKFAGGDYTTTVEAFISASGRAIQGATSHHLGQNFSKMFEIVYEDPETQQKKYVYQNSWGITTRTIGVMIMVHADNQGLVLPPHVACIQAIVVPCGITVNTKDDERAQLLDACKALEKRLVGGGVRCEGDYRDNYSPGWKFNHWELKGVPLRLEVGPKDLKAQQLVAVRRDTVEKITIPLADVEKKIPALLETIHESMLNKAQEDMTSHTKKVTNWTDFCGFLEQKNILLAPFCGEISCEDKIKADSARGEEAEPGAPAMGAKSLCIPFDQPAPIAASDKCINPSCTNKPKFYTLFGRSY
MAPPIT interaction score [12]: 0.0202 | MAPPIT interaction score [13]: 1.56
